The panel holds about 83,000 compounds, 20% with a hit somewhere; the sample as a whole holds those more often.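 Treatment: one concentration, 48 hours, 96-well format. Scoring: percent growth, with anything below 10 considered active.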 Active and inactive are the calls of the source.

The experiment concerns HL-60(TB) leukemia. The experiment is described as follows: NCI-60 one-dose screen, 48 h (100 = growth as untreated, 0 = no growth, -100 = all killed). The conditions noted are these: 10 µM unless noted.
With `COc1cccc(-c2nc(-c3ccc(N)cc3)co2)c1`, the growth is 52.9% (inactive).
As for `O=C(O)c1cccc2c1C(=O)N(c1ccc3c(c1)Cc1ccccc1-3)C2=O`, the figure is 112% (inactive); as for `COc1ccc(/C=C(/C(=O)N2CCN(c3ccccc3)CC2)c2cc(OC)c(OC)c(OC)c2)cc1O`, -34.5% (active); as for `Cc1ccc(C(=O)/C(=C\c2ccc([N+](=O)[O-])cc2)S(=O)Cc2ccc(F)cc2)cc1` (stereo not given), -7.36% (active).
As for `C=C(C)[C@@H]1CC[C@]2(C)[C@H](CC[C@@H]3[C@@H]([C@@](C)(O)CCC=C(C)C)CC[C@]32C)[C@@]1(C)CCC(=O)O`, the figure is -24.1% [100 µM] (active).
As for `CCOc1cc(Cl)c(C(C)NC(=O)c2cccc(OC)c2)cc1OCC` (stereo not given), the figure is -32.8% (active); as for `Nc1n[nH]c2ccc([C@@H]3Nc4c(F)cc5[nH]ncc5c4[C@H]4C5CCC(C5)[C@@H]34)cc12` (stereo not given in full), 1.76% (active).
For `CCCc1nc2ccccn2c1Nc1ccc(C(=O)NO)cc1`, the growth is 111% (inactive).
With `COc1cc([C@@H]2c3cc4c(cc3[C@H](SC(=N)N)[C@H]3COC(=O)[C@H]23)OCO4)cc(OC)c1OC`, the growth is -18.8% (active).
For the molecule `CCCCn1c(Cc2ccc(Cl)cc2)nc2cc(OC)c(OC)cc2c1=O`, the growth is 53.7% (inactive).
In the case of `O=Cc1nc2ccccc2[nH]1`, the growth was 98% (inactive).
As for `Cn1cc(-c2ccc3occ(-c4cccc(-c5ccncc5)c4)c3n2)cn1`, the figure is 2.9% (active); as for `COc1cc(C2C3=C(COC3=O)Nc3c2ccc2c3CCCC2)cc2c1OCO2` (stereo not given), -6.76% (active); as for `CC(=Nc1ccccc1)C1=C(O)C(Cc2ccc(F)cc2)NC1=O` (stereo not given), -12.3% (active).
As for `OC1(c2ccc(Cl)c(C(F)(F)F)c2)CCN(CCCC(c2ccc(F)cc2)c2ccc(F)cc2)CC1`, the figure is -49.6% (active).
Take `CCn1c(=S)[nH]c2c(=O)n(C)c(=O)n(C)c21`: the growth was 100% (inactive).
As for `O=C(Nc1ccccc1)c1cc(-n2cnc([N+](=O)[O-])c2)cc(-n2cnc([N+](=O)[O-])c2)n1`, the figure is 96.4% (inactive).
As for `Cc1c(C)c2c(c(C)c1NC(=O)/C=C\C(=O)O)CCC(C)(CCCC(C)CCCC(C)CCCC(C)C)O2` (stereo not given), the figure is 37.3% (inactive); as for `CCSc1nc2scc(C)c2c(=O)[nH]1`, 99.8% (inactive); as for `Cn1cc(-c2csc(-c3cn(C)c4ccccc34)n2)c2cnccc21`, -41.4% (active).
As for `COc1ccc2c(c1)OC(N)=C(C#N)C2c1ccc(F)c(F)c1` (stereo not given), the figure is -18.4% (active).
On to `NC(=O)CC1(O)C=C(Br)C(=O)C(Br)=C1`, for which the growth was -27.9% (active).
With `Cn1c(=O)c2[nH]c(Cc3ccc4c(c3)OCO4)nc2n(C)c1=O`, the growth was 104% (inactive).
On to `COc1cc2ncnc(Nc3ccc(S(=O)(=O)Nc4cc(C)on4)cc3)c2cc1OCCCN1CCN(c2ccc(F)cc2)CC1`, for which the growth was 112% (inactive).
As for `C[C@]12CCC(=O)C=C1CC[C@H]1[C@@H]3C[C@@H](O)[C@](O)(C(=O)CO)[C@@]3(C)C[C@H](O)[C@@]12F`, the figure is 98.1% (inactive).

The values are drawn from PubChem BioAssay (NCI).
